Screening data (PubChem BioAssay)
Abeta yeast res – compounds reversing amyloid beta toxicity in yeast; AID 1347071; Potency, µM (highest dose often 46.1 µM), usual class: activators; yeast expressing A-beta42, growth rescue, OD600, 48 h; response scale: 0% DMSO, 100% iron-clioquinol control; hit rate 0.063% among 410,000; also: nearly all actives have a fitted effect of over 55% in size
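Growth rescue measured by 600 nm absorbance after 48 h yeast culture at 30 C with compound. Values normalized between DMSO and an equimolar ferric chloride plus clioquinol control.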
FUS yeast rescue – rescues growth of FUS-expressing yeast; S. cerevisiae FUS-expressing, growth rescue, OD600, 24 h; Potency, µM (titrated, usually from 76.6 µM), actives largely listed as activators; hit rate 0.24% among 390,000; also: nearly all actives have a fitted effect of over 55% in size
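S. cerevisiae expressing FUS from galactose induction served as the toxicity model. Growth after 24hr at 30C, read as absorbance at 600 nm, indicates suppression of toxicity; compounds dosed at several concentrations.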
TDP-43 yeast inh – inhibitors of TDP-43 toxicity in yeast | TDP-43 expressing yeast growth rescue, BacTiter-Glo, 24 h | Potency, µM (doses to about 46.1 µM), actives largely listed as activators | hit rate 1.8% among 410,000; also: nearly all actives have a fitted effect of over 50% in size
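Yeast cells expressing TDP-43 under galactose induction are exposed to compounds for 24 hr at 30 deg C. BacTiter-Glo luminescence measures growth, so protective compounds score as activators.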
CCT chaperon mod – changes cytosolic chaperonin activity. activity change, % (no concentration beside the values), hits read low. hit rate 0.3% among 360,000. AID 651819. purified chaperonin ATPase assay, HTRF ADP detection, 30 min; in the data active = activity change below about -30%
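First, chaperonin was dispensed at 40 nM or 20 nM final depending on batch activity. Next, compounds were pinned at 76 uM and ATP added at 10 uM. After 30 min at 37 °C, ADP detection reagents ran 30 min at ambient temperature.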
aSyn rescue – rescues yeast growth from alpha-synuclein toxicity; Yeast expressing alpha-synuclein, growth rescue, BacTiter-Glo, 24 h; Potency, µM (doses to about 46.1 µM), most hits filed as activators; hit rate 0.14% among 370,000; AID 652106; also: nearly all actives have a fitted effect of over 65% in size
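Rescue of yeast growth: cells expressing toxic alpha-synuclein, induced in galactose at OD600 0.02, incubated with compound 24 h at 30 C. ATP luminescence quantified growth; inhibitors of toxicity appear as activators.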
MmCpn inh – M. maripaludis TRiC chaperonin inhibition; purified Mm-Cpn ATPase, ADP Transcreener TR-FRET; Potency, µM (top dose mostly 76.9 µM), usual class: inhibitors; hit rate 0.031% among 330,000; AID 504842; also: nearly all actives have a fitted effect of over 80% in size
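ATPase read-out: TR-FRET ADP immunoassay (anti-ADP Eu cryptate vs ADP-d2), ex 320 nm, em 590/665 nm; signal drops as ADP forms. Enzyme 25 nM, ATP 10 uM, 30 min at 37°C after 10 min compound preincubation.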
Each line names hits and unclear results; the compound was inactive in the other large screens. The list is not random: actives were taken first. Their share in the collection is about 2.3%. Unless noted, calls follow the shape of the dose curve; as a rule, active = well fitted curve in the direction sought with a large enough effect; inconclusive = small, poorly fitted or top-dose-only effect, or another doubt; inactive = no such curve, though single readings can be large; an effect the other way counts as inactive or inconclusive.

CC1(Cc2ccccc2F)C(=O)Nc2c(Cl)ccc(Cl)c21 (stereo not given)	aSyn rescue 11µM (no result: MmCpn inh)
O=c1c(Cl)c(N2CCOCC2)cnn1-c1ncc(C(F)(F)F)cc1Cl	none
COC(=O)C1=C(C)N(c2ccc(S(N)(=O)=O)cc2)C(=O)C1	none
Clc1ccc(-c2nc3ccc(Br)cn3c2Cc2cccc(Cl)c2)cc1	TDP-43 yeast inh 32µM (no result: MmCpn inh)
CO[C@H]1/C=C/O[C@@]2(C)Oc3c(C)c(O)c4c(O)c(c(C=NN5CCN(C)CC5)c(O)c4c3C2=O)NC(=O)/C(C)=C\C=C\[C@H](C)[C@H](O)[C@@H](C)[C@@H](O)[C@@H](C)[C@H](OC(C)=O)[C@@H]1C	FUS yeast rescue inconclusive, TDP-43 yeast inh inconclusive
CCOc1cc(C2NN=C(c3ccccc3)S2)ccc1OCc1ccc(F)cc1 (stereo not given)	TDP-43 yeast inh 14µM
CCC1=Nc2cc(C(=O)O)ccc2Sc2ccc(Cl)cc21	TDP-43 yeast inh 14.1µM
Fc1cccc(Cn2ccc3ccc(-c4ccc5ccn(Cc6cccc(F)c6)c5c4)cc32)c1	none (no result: Abeta yeast res, TDP-43 yeast inh, CCT chaperon mod, aSyn rescue, MmCpn inh)
O=C(CN1CCN(CC(=O)Nc2ccccc2C(F)(F)F)CC1)Nc1ccccc1F	none
COc1cccc(/C=C2\CC3(OC(=O)C4CCCC4)CCCN2C3)c1 (stereo not given)	none (no result: Abeta yeast res, TDP-43 yeast inh, CCT chaperon mod, aSyn rescue, MmCpn inh)
N/C(Cc1ccc([N+](=O)[O-])cc1)=N\OC(=O)c1ccccc1F	TDP-43 yeast inh 11µM
COc1cccc(CNC(=O)CSc2nc(=O)[nH]c3c2CCCC3)c1	none (no result: CCT chaperon mod, aSyn rescue, MmCpn inh)
Cc1ccc(C)c(NC(=S)NCCc2ccc(F)cc2)c1	Abeta yeast res inconclusive, TDP-43 yeast inh inconclusive
CCOC(=O)c1c(C)[nH]c(C(=O)/C(C#N)=C/c2ccc(OCC)cc2)c1C	TDP-43 yeast inh 15.8µM, CCT chaperon mod -118.8 (no result: FUS yeast rescue)
CCN(CC)CCCNC(=O)c1nn(C)c2c1CSc1ccccc1-2	none (no result: CCT chaperon mod, aSyn rescue, MmCpn inh)
Cc1cccc(NC(=O)C2CCCN2S(=O)(=O)c2cccnc2)c1C (stereo not given)	none (no result: Abeta yeast res, TDP-43 yeast inh, CCT chaperon mod, aSyn rescue, MmCpn inh)
COc1ccc(-c2csc3ncnc(N4CCN(S(=O)(=O)c5cccs5)CC4)c23)cc1	TDP-43 yeast inh 13µM, MmCpn inh inconclusive
COc1ccc(OC)c(-c2nnc(-c3ccc(C)o3)o2)c1	TDP-43 yeast inh 13µM
O=C(Nc1cccc(Oc2ccccc2)c1)C1Cc2c(-c3ccco3)ccnc2O1 (stereo not given)	TDP-43 yeast inh 18µM (no result: MmCpn inh)
O=C(O)c1ccc(N/N=C/c2ccc(-c3ccccc3)cc2)cc1	TDP-43 yeast inh 5.6µM
CCN(C[C@H]1N[C@@](C)(C(=O)OC)[C@H]2C(=O)N(Cc3ccccc3)C(=O)[C@@H]12)C(=O)c1ccc(C)cc1	none
NC(=O)CSc1nnc(Cc2csc(Nc3ccccc3)n2)n1Cc1ccccc1	CCT chaperon mod -68.6
COc1ccc(-c2cc(C)no2)cc1S(=O)(=O)N1CCc2ccccc21	none (no result: CCT chaperon mod, aSyn rescue, MmCpn inh)
CC(C)CCNC(=O)C1CCCN(C(=O)c2ccc3c(c2)NC(=O)CS3)C1 (stereo not given)	none (no result: Abeta yeast res, TDP-43 yeast inh, CCT chaperon mod, aSyn rescue, MmCpn inh)
COc1cccc(C(=O)Nc2nc3nc(C)c(C)c(=O)n3[nH]2)c1	none (no result: CCT chaperon mod, aSyn rescue, MmCpn inh)
O=C(CN1CCCN(Cc2ccccc2F)S1(=O)=O)Nc1ccc(F)c(Cl)c1	Abeta yeast res inconclusive, TDP-43 yeast inh 11µM (no result: CCT chaperon mod, aSyn rescue, MmCpn inh)
Cc1ccc2[nH]c(=O)c(CN(CCCO)Cc3nnnn3Cc3ccco3)cc2c1	none (no result: Abeta yeast res, FUS yeast rescue, TDP-43 yeast inh, CCT chaperon mod, MmCpn inh)
COc1cccc(CC(=O)OC(C)C(=O)Nc2ccc(Cl)cn2)c1 (stereo not given)	none
O=c1cc(CNc2cc(C(F)(F)F)cc(C(F)(F)F)c2)nc2sccn12	TDP-43 yeast inh 18µM (no result: FUS yeast rescue)
O=C(O)c1cc(N/N=C/c2ccc(-c3ccccc3)cc2)ccc1Cl	TDP-43 yeast inh 35µM
C[C@@H]1CCN(C2CC2)S(=O)(=O)c2ccc(N3CCC[C@H]3C)cc2O1	none (no result: Abeta yeast res, TDP-43 yeast inh, CCT chaperon mod, aSyn rescue, MmCpn inh)
Cc1cc2ncn(-c3ncnc4scc(-c5ccccc5)c34)c2cc1C	TDP-43 yeast inh 8.9µM (no result: FUS yeast rescue)
COc1ccc(-c2nc3ccc(N4CCCC4)cc3c(=O)[nH]2)cc1OC	CCT chaperon mod -79
CCOc1cccc(/C=N\NC(=O)c2cnccn2)c1O	none (no result: Abeta yeast res, TDP-43 yeast inh, CCT chaperon mod, aSyn rescue, MmCpn inh)
CCCS(=O)(=O)NCCc1cc2c(C)ccc(C)c2[nH]c1=O	TDP-43 yeast inh 4.5µM
CC(C)c1ccc(/C=N/Nc2ccc(C(=O)O)cc2)cc1	TDP-43 yeast inh 11µM
